According to the supplement of paper PMC8866396:
± gives the standard deviation of the averaged measurements.

What was measured:
IL-6-GFP PC-9GR = assay: cell viability (CCK-8 OD) relative to DMSO control (fraction of control); higher = more viable cells; settings: compound concentration: 10 uM; treatment time: 48 h
In short: (§1)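 A purchased 510-compound library was screened at a final 10 μM for 48 h against PC-9 and PC-9GR lung cancer cells overexpressing IL-6-GFP via a lentiviral construct, seeded at 3000 cells/well in 96-well plates. GFP imaging was done on a parallel plate set. For viability, CCK-8 absorbance was recorded and each well's optical density was divided by that of the vehicle control well. There were two independent replicates.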

IL-6-GFP PC-9 = assay: as above; settings: compound concentration: 10 uM; treatment time: 48 h
In short: as §1

SMILES | cell viability (IL-6-GFP PC-9GR) | cell viability (IL-6-GFP PC-9)
CC(O)CO.CCOc1ccc(Cc2cc(C3OC(CO)C(O)C(O)C3O)ccc2Cl)cc1.O (stereo not given) [Dapagliflozin propanediol monohydrate] | 1.07 ± 0.13 | 1.14 ± 0.11
CC(C)(C)OC(=O)NC1CCCCC/C=C\C2CC2(C(=O)NS(=O)(=O)C2CC2)NC(=O)C2CC(OC(=O)N3Cc4cccc(F)c4C3)CN2C1=O (stereo not given) [Danoprevir (ITMN-191)] | 1.1 ± 0.02 | 0.931 ± 0.15
CC(C(=O)[O-])c1cccc(Oc2ccccc2)c1.CC(C(=O)[O-])c1cccc(Oc2ccccc2)c1.[Ca+2] (stereo not given) [Fenoprofen Calcium] | 1.26 ± 0.064 | 0.938 ± 0.013
CC(Oc1cc(-c2cnn(C3CCNCC3)c2)cnc1N)c1c(Cl)ccc(F)c1Cl (stereo not given) | 0.43 ± 0.21 | 0.529 ± 0.15
CCN(CC)Cc1cc(Nc2ccnc3cc(Cl)ccc23)ccc1O.Cl.Cl.O.O [Amodiaquine dihydrochloride dihydrate] | 1.05 ± 0.011 | 0.756 ± 0.039
CC1CC2C3CCC4=CC(=O)C=CC4(C)C3(F)C(O)CC2(C)C1C(=O)CO (stereo not given) [Desoximetasone] | 0.815 ± 0.23 | 1.08 ± 0.093
O=NN(CCCl)C(=O)NC1CCCCC1 [Lomustine] | 1.05 ± 0.07 | 0.9506 ± 0.0079
Cc1ccc(C(=O)c2ccc(CC(=O)O)n2C)cc1 [Tolmetin] | 1.11 ± 0.13 | 1.29 ± 0.02
CC(C)C(=O)OCC(=O)C12OC(C3CCCCC3)OC1CC1C3CCC4=CC(=O)C=CC4(C)C3C(O)CC12C (stereo not given) [Ciclesonide] | 0.855 ± 0.11 | 0.894 ± 0.16
O=S1(=O)CCN(CN2CCS(=O)(=O)NC2)CN1 [Taurolidine] | 1.22 ± 0.27 | 1.234 ± 0.011
